# Laboratory results taken from PubChem BioAssay.
# Calls of active or inactive are those of the source. Unless noted, the rule behind the calls is not given here.
# Columns and labels:
# [1] = A549 cell viability effects, profiling panel, calcein-AM fluorescence, 48 h, basal (AID 1162); conditions: higher = more signal; note: test concentration not given here
# [2] = adipocyte viability effects, profiling panel, cell-based, 3T3-L1 adipocytes, calcein-AM fluorescence, 48 h, basal (AID 1163); conditions: 3T3-L1 adipocytes viability, higher = more signal; note: test concentration not given here
# [3] = HepG2 cell viability effects, profiling panel, calcein-AM fluorescence, 48 h, basal (AID 1164); conditions: higher = more signal; note: test concentration not given here
# [4] = MM1S cell viability effects, profiling panel, calcein-AM fluorescence, 48 h, basal (AID 1165); conditions: higher = more signal;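 note: viability of MM1S multiple myeloma cells under basal unstimulated conditions; test concentration not given here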
# [5] = basal RPMI8226 viability, no added stimulus, profiling panel, cell-based, calcein-AM fluorescence, 48 h, PK04 Diversity Set (AID 1166); conditions: RPMI8226 myeloma viability, higher = more signal;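 note: cells grown under basal conditions without added stimulus; test concentration not given here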
# [6] = basal HepG2 mitochondrial membrane potential changes, profiling panel, cell-based, JC-1 fluorescence, 24 h, 100 nL compound (AID 1167); conditions: higher = more signal; note: test concentration not given here
# [7] = basal 3T3-L1 adipocyte mitochondrial potential changes, profiling panel, cell-based, JC-1 fluorescence, 3T3-L1 adipocytes, 24 h, 100 nL compound (AID 1168); conditions: JC-1 mitochondrial fluorescence, higher = more signal, called active from +8 up or from −8 down; note: test concentration not given here
# [8] = basal RPMI8226 mitochondrial membrane potential changes, profiling panel, cell-based, JC-1 fluorescence, 24 h, 100 nL compound (AID 1169); conditions: RPMI8226 myeloma, JC-1 mitochondrial potential fluorescence, higher = more signal; note: test concentration not given here
# [9] = basal MM1S mitochondrial membrane potential changes, profiling panel, cell-based, JC-1 fluorescence, 24 h, 100 nL compound (AID 1170); conditions: higher = more signal; note: test concentration not given here
# [10] = A549 lung cancer cell viability effects, profiling panel, resazurin fluorescence, 24 h, PK04 Diversity Set (AID 1171); conditions: higher = more signal, called active from +8 up or from −8 down; note: test concentration not given here
# [11] = HepG2 liver cancer cell viability effects, profiling panel, resazurin fluorescence, 24 h, PK04 Diversity Set (AID 1172); conditions: higher = more signal; note: test concentration not given here
# [12] = basal S. cerevisiae growth modulation, no modifier, primary screen, OD600, strain BY4716, 24 h, basal condition (AID 1173); conditions: OD600, 24 h, higher = more signal, called active from +8 up or from −8 down
# [13] = MM1S myeloma cell viability, profiling panel, resazurin fluorescence, basal, 24 h, PK04 Diversity Set (AID 1174); conditions: higher = more signal, called active from +8 up or from −8 down;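 note: MM1S multiple myeloma cell line; test concentration not given here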
# [14] = biological target: Dihydroorotate dehydrogenase (quinone), mitochondrial (Plasmodium falciparum (isolate 3D7)) (UniProt Q08210); assay: PfDHODH enzyme inhibitors, primary screen, biochemical, C-terminal His tag, absorbance 600 nm (AID 1175); conditions: DCIP absorbance 600 nm, higher = more signal, called active from +8 up or from −8 down;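 note: recombinant parasite enzyme with a five histidine tag at its C terminus; test concentration not given here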
# [15] = P. aeruginosa biofilm formation inhibitors, primary screen, strain PAO1, LB-PBS medium, absorbance 600 nm (AID 1176); note: test concentration not given here; conditions: P. aeruginosa PAO1 growth/biofilm, A600, 12 h; higher = more signal
# [16] = S. cerevisiae RM11-1a growth modifiers, primary screen, strain RM11-1a, OD600, basal, 24 h (AID 1177); conditions: OD600, 24 h, higher = more signal, called active from +8 up or from −8 down;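 note: cultures grown under basal conditions with no added stressor; test concentration not given here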
# [17] = E. coli acrAB mutant growth effects, primary screen, E. coli filamentation inducers, strain DRC39, OD650, 24 h (AID 1178); conditions: higher = more signal, called active from +8 up or from −8 down;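 note: growth measured as culture turbidity by optical density at 650 nm; test concentration not given here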
# [18] = E. coli acrAB mutant growth effects, primary screen, E. coli filamentation inducers, strain DRC39, OD650, 48 h (AID 1179);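 note: screen aims at cell division blockers that make cells filament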; conditions: E. coli DRC39 delta-acrAB growth, higher = more signal, called active from +8 up or from −8 down
# [19] = RPMI8226 myeloma cell viability, profiling panel, resazurin fluorescence, basal, 24 h, PK04 Diversity Set (AID 1180); conditions: higher = more signal;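 note: RPMI8826 multiple myeloma cell line at 5000 cells per well; test concentration not given here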
# [20] = biological target: E3 ubiquitin-protein ligase XIAP (Homo sapiens) (UniProt P98170); assay: XIAP binders, primary screen, biophysical, small-molecule microarray, fluorescence 635 nm (AID 1181); conditions: small-molecule microarray binding, higher = more signal;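 note: score merges 667 nm emission and signal to noise over triplicate slides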
# Sequence of E3 ubiquitin-protein ligase XIAP (Homo sapiens) (P98170 whole entry, looked up): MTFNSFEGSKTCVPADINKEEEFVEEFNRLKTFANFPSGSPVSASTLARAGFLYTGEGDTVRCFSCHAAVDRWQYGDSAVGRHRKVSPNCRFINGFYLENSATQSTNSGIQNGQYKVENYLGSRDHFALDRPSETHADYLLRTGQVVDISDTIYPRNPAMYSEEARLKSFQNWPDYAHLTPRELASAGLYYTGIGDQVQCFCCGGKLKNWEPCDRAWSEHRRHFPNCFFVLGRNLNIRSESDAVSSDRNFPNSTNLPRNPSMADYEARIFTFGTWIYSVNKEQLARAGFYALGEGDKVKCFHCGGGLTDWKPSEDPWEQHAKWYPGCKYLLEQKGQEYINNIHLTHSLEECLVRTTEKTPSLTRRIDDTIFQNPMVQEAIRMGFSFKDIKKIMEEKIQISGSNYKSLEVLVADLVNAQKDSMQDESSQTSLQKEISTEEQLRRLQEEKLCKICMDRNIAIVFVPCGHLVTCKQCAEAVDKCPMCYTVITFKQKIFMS
# Sequence of Dihydroorotate dehydrogenase (quinone), mitochondrial (Plasmodium falciparum (isolate 3D7)) (Q08210 whole entry, looked up): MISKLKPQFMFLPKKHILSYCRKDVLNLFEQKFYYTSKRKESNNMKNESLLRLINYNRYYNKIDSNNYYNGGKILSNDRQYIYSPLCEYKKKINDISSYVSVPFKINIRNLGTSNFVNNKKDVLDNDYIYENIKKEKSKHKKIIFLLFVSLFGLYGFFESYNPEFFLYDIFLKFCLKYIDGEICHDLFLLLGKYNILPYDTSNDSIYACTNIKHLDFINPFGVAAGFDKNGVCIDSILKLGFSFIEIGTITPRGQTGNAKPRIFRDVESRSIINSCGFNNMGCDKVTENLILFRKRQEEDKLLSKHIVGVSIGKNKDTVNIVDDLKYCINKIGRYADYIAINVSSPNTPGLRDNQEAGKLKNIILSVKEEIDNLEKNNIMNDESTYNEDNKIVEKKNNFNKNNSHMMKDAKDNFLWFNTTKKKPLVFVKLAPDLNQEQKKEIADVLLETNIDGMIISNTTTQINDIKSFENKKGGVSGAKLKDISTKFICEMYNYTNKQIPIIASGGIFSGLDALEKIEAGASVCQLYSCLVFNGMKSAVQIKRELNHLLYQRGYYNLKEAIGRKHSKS
Structure (SMILES),z-score [1],z-score [2],z-score [3],z-score [4],z-score [5],z-score [6],z-score [7],z-score [8],z-score [9],z-score [10],z-score [11],z-score [12],z-score [13],composite z-score [14],z-score [15],z-score [16],z-score [17],z-score [18],z-score [19],composite z-score [20]
Cc1cc2c(nc1C)CCCCN2CC(C)ON=C[C@@H](C)[C@H](OCc1ccccc1)C(C)C (stereo not given in full),-0.672,-0.44,-1.27,-2.94,-3.77,-1.91,-1.4 (inactive),-0.262,0.034,4.05 (inactive),1.48,-5.49 (inactive),0.674 (inactive),-0.983 (inactive),0.675 (inactive),-1.02 (inactive),-0.152 (inactive),-0.4 (inactive),1.4,0.0856
CC(C)=CCCC(C)=CCON=C1C[C@@H](O)[C@@H](O)[C@@H]2[C@@H]3C(=O)N(C4CCCCC4)C(=O)[C@@H]3CC[C@@H]12,-0.972,-0.345,-1.14,-2.39,-1.36,-1.64,-1.22 (inactive),-0.258,-0.859,0.023 (inactive),-0.199,-0.81 (inactive),-0.454 (inactive),-0.42 (inactive),0.565 (inactive),-0.709 (inactive),0.0915 (inactive),-0.742 (inactive),-0.51,0.0905
Cn1c(=O)n2n(c1=O)[C@H]1[C@H](O)[C@@H]3O[C@@H]3C(=NOCc3ccccc3)[C@H]1CC2,0.102,-0.48,0.316,0.0846,-0.548,-0.141,-0.383 (inactive),-0.0104,-0.338,-0.508 (inactive),0.0287,0.0108 (inactive),-0.189 (inactive),-1.08 (inactive),-0.0242 (inactive),-0.186 (inactive),-0.289 (inactive),-0.265 (inactive),-0.336,-0.222
CO[C@@H]1COC(=O)[C@H](CCSC)NC(=O)CC=C[C@@H](C)COC(=O)[C@H](C)NC(=O)CC=C[C@H]1C,0.205,0.0719,0.677,0.174,-0.0512,0.381,-0.225 (inactive),-0.226,2.32,0.767 (inactive),0.356,-1.15 (inactive),0.457 (inactive),0.262 (inactive),-0.838 (inactive),-0.224 (inactive),0.916 (inactive),0.577 (inactive),0.693,-0.324
CCOC(=O)[C@H](CC(C)C)NC(=O)CCC1CC(OC(=O)NCCc2ccc(F)cc2)CC2(CCCC(COC(=O)NCCOc3ccccc3)O2)O1 (stereo not given in full),-0.331,0.593,-2.7,-3.46,-3.56,-1.82,1.04 (inactive),-0.462,-0.0103,0.169 (inactive),-0.972,0.0544 (inactive),0.2 (inactive),0.95 (inactive),-0.883 (inactive),0.446 (inactive),-0.183 (inactive),0.168 (inactive),0.161,-0.214
O=C1C[C@@H](O)[C@@H](O)[C@@H]2[C@@H]3C(=O)N(C[C@@H]4CCCO4)C(=O)[C@@H]3CC[C@H]12,-0.232,-0.42,0.614,0.136,0.433,0.446,0.763 (inactive),-0.131,-0.586,-0.747 (inactive),-0.57,-0.189 (inactive),-0.0898 (inactive),0.602 (inactive),-0.744 (inactive),0.739 (inactive),0.343 (inactive),0.17 (inactive),-0.449,-0.28
O=C1C=C[C@@H](O)[C@@H]2[C@@H]3C(=O)N(C[C@@H]4CCCO4)C(=O)[C@@H]3CC[C@@H]12,-0.663,0.316,0.324,-0.121,0.757,1.09,0.0236 (inactive),-0.643,0.744,-0.379 (inactive),0.111,0.499 (inactive),0.561 (inactive),-0.0546 (inactive),-0.425 (inactive),0.0539 (inactive),0.117 (inactive),-0.282 (inactive),0.91,0.0032
O=C1CCCC=C1C(CCc1ccccc1)OC(=O)c1ccc(Br)cc1 (stereo not given),-0.281,0.893,-0.318,-3.42,-2.69,-0.158,-1.15 (inactive),-0.619,-0.127,-0.251 (inactive),-0.0575,-0.744 (inactive),-0.688 (inactive),-1.19 (inactive),1.18 (inactive),-0.0079 (inactive),-0.147 (inactive),-0.247 (inactive),0.504,0.289
C[n+]1ccc(-c2ccc(CO)cc2)cc1,-1.45,-0.84,-0.0981,-0.31,-0.196,-1.04,-0.872 (inactive),-0.634,0.236,-0.939 (inactive),-0.557,0.11 (inactive),-0.404 (inactive),-10 (active),-0.407 (inactive),-0.142 (inactive),0.207 (inactive),-0.0742 (inactive),-0.674,0.433
